Screens from PubChem BioAssay.
In the library only some 4.6% were active in any assay of this set; here they are far more common.
TRHR PAM: qHTS for Small Molecule Agonists and Allosteric Enhancers of Human TRH Receptor: Primary Screen for Enhancers | TRHR cells, fluo-8 calcium fluorescence, EC20 TRH enhancement | Thyrotropin-releasing hormone receptor (Homo sapiens), P34981 | AID 493056, 2011 | 360,000 tested, 0.66% active | enhancement, % at 2 µM; in the data active = enhancement above about 30%; note: 0% is about no effect
Target sequence (P34981 whole entry, looked up): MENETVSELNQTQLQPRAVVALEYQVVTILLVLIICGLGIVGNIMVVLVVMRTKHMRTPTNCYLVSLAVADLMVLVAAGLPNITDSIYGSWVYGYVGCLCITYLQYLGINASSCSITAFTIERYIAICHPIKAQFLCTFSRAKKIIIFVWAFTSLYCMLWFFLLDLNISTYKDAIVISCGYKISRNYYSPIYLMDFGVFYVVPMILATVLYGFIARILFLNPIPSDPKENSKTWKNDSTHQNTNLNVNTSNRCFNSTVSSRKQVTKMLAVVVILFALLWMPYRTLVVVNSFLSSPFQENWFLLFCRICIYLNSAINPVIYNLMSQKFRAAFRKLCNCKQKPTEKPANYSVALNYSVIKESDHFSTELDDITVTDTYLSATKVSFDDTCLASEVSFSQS
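Enhancer read-out: after compound pinning and an initial kinetic agonist-mode read, an EC20 of TRH (10 nM final) was injected and fluo-8 calcium signal (Ex 480/Em 530) followed at 1 s/cycle for 100 cycles in TRHR-expressing cells.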
D1 ag: Allosteric Agonists of the Human D1 Dopamine Receptor: qHTS | HEK293 T-REx D1 cells, calcium flux, agonist mode | D(1A) dopamine receptor (Homo sapiens), P21728 | activation, % at 2 µM | 360,000 tested, 1% active; note: 0% is about no effect
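Tetracycline-induced HEK293 TREx D1 cells, force-coupled to calcium signalling, were dye-loaded with a no-wash calcium kit. Compound was pin-added after a 10 s baseline. Fluorescence was read kinetically at 1 cycle/s for 180 s, with calcium rises flagged as agonism.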
D1 antagonist: Antagonist of Human D 1 Dopamine Receptor: qHTS | 360,000 tested, 3.2% active | activity change, negative = inhibition, % at 10 µM | AID 504652, 2011 | HEK293 TREx D1 cells, calcium flux, dopamine EC80; stronger effect = lower value | D(1A) dopamine receptor (Homo sapiens), P21728; in the data active = activity change below about -30%; note: % is set by controls: 0 for no effect and ±100 for the full control effect
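Kinetic fluorescence of a calcium dye serves as the read-out. D1-expressing Hek293 Trex cells, induced overnight at 30 C, are exposed to compound for 180 s before an EC80 dopamine addition, then read 180 s further.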
TRHR ag: qHTS for Small Molecule Agonists and Allosteric Enhancers of Human TRH Receptor: Primary Screen for Agonists | Thyrotropin-releasing hormone receptor (Homo sapiens), P34981 | TRHR cells, calcium flux fluo-8, FDSS agonist mode | activation, % at 2 µM | 360,000 tested, 0.18% active | AID 493084, 2011; note: 0% is about no effect
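Read-out: compound-evoked intracellular calcium rise in TRHR cells, fluo-8 dye, kinetic FDSS fluorescence at 1 s/cycle following a 10-cycle baseline. Cells cultured overnight before dye loading (30 min–1.5 h, RT).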
D1 PAM: Potentiators of Human D1 Dopamine Receptor: qHTS; potentiation, % at 10 µM; 360,000 tested, 0.036% active; AID 504651, 2011; HEK293 TREx D1 cells, calcium flux, dopamine EC20 potentiation; in the data active = potentiation above about 30%; note: 0% is about no effect
* marks the source's active call; other numbers are inactive results. Cut-off read from the data, not from the text of the source, unless noted: active = activation above about 30%; inactive = the rest.

Results for CNC(=O)c1cc2cccc(OC)c2oc1=O ?
TRHR PAM: 4.0; D1 ag: 0.0; D1 antagonist: -11.9; TRHR ag: 0.0; D1 PAM: -1.6

How did O=C(Cc1ccc(-n2cccc2)cc1)NCc1cccs1 do in these assays?
TRHR PAM: -1.7; D1 ag: 0.6; D1 antagonist: -34.0*; TRHR ag: -0.8; D1 PAM: -8.7

What do the screens show for `CCc1ccc(C(=O)CN2C(=O)NC(C)(c3ccc(C)cc3)C2=O)cc1` (configuration not stated)?
TRHR PAM: 10.4; D1 ag: 9.0; D1 antagonist: 14.8; TRHR ag: 1.0; D1 PAM: -0.6

How did CC(=O)COc1coc(CN2CCN(c3ccc(F)cc3)CC2)cc1=O do in these assays?
TRHR PAM: 31.4*; D1 ag: 1.1; D1 antagonist: -0.7; TRHR ag: 0.2; D1 PAM: -2.2

What do the screens show for `COc1ccccc1CNC(=O)CC(C)C`?
TRHR PAM: 3.4; D1 ag: 3.8; D1 antagonist: -32.3*; TRHR ag: 0.8; D1 PAM: -7.2

How did O=C(CCc1ccccc1)Nc1cc2c(cc1Cl)OCCO2 do in these assays?
TRHR PAM: 4.5; D1 ag: 0.4; D1 antagonist: -30.0*; TRHR ag: -0.2; D1 PAM: -7.3

What do the screens show for `C#CCN1C(=O)S/C(=C\c2ccc(-c3ccc(Cl)c(C(=O)O)c3)o2)C1=O`?
TRHR PAM: 31.6*; D1 ag: 2.0; D1 antagonist: 9.0; TRHR ag: 1.0; D1 PAM: 4.4

What do the screens show for `COc1ccc(C(=O)Nc2cccc(/C(C)=N/NC(=O)c3ccc([N+](=O)[O-])cc3)c2)cc1OC`?
TRHR PAM: -3.8; D1 ag: -0.4; D1 antagonist: -33.5*; TRHR ag: -0.4; D1 PAM: -10.2

What do the screens show for `COc1ccc(-c2csc(NC(=O)C3CCCCN3S(=O)(=O)c3ccccc3)n2)cc1` (configuration not stated)?
TRHR PAM: 1.2; D1 ag: 2.3; D1 antagonist: -36.7*; TRHR ag: -0.3; D1 PAM: -3.6

Results for COc1ccc(-c2nc(CN3CCC(C(=O)NCc4ccc(C)cc4)CC3)c(C)o2)cc1OC ?
TRHR PAM: -3.5; D1 ag: 0.4; D1 antagonist: -31.0*; TRHR ag: 0.1; D1 PAM: -5.7

Results for Cc1ccccc1NC(=O)C(=O)NCCCN1CCCC1=O ?
TRHR PAM: 19.3; D1 ag: 2.6; D1 antagonist: 5.7; TRHR ag: -0.2; D1 PAM: 0.8

How did Nc1c(-c2nc(-c3ccc(Cl)cc3)cs2)c2ccccn2c1C(=O)c1ccc2c(c1)OCO2 do in these assays?
TRHR PAM: 1.8; D1 ag: 1.3; D1 antagonist: 14.3; TRHR ag: 0.6; D1 PAM: 3.1

Results for CCCCn1c(O)c(N=Nc2ccccc2O)c2ccccc21 ?
TRHR PAM: -5.8; D1 ag: 30.1*; D1 antagonist: -0.8; TRHR ag: 8.6; D1 PAM: 2.3

Results for COc1ccccc1N1CCN(C(=O)C2C3C=CC4(CN(Cc5ccccc5Cl)C(=O)C24)O3)CC1 (configuration not stated) ?
TRHR PAM: 2.5; D1 ag: 2.7; D1 antagonist: -34.6*; TRHR ag: 0.2; D1 PAM: -8.5

Results for CN(c1ccc(C(=O)Nc2ccccc2Sc2ccccc2)cc1)S(C)(=O)=O ?
TRHR PAM: 1.4; D1 ag: 17.4; D1 antagonist: -40.3*; TRHR ag: 2.3; D1 PAM: -2.8

Results for O=C(c1ccco1)N(Cc1ccc([N+](=O)[O-])cc1)c1ccc(Br)cc1 ?
TRHR PAM: 1.1; D1 ag: -0.5; D1 antagonist: 0.2; TRHR ag: 0.1; D1 PAM: -2.3

What do the screens show for `CSc1ccc(CCNC(=O)CCCn2nc(C)c3sc4ccccc4c3c2=O)cc1`?
TRHR PAM: 0.0; D1 ag: 8.1; D1 antagonist: -69.0*; TRHR ag: 0.6; D1 PAM: -0.7
